# Compound activity deposited in PubChem by National Center for Advancing Translational Sciences (NCATS).
# A selection: hits, their analogues and other compounds. The true share with any hit is near 1.3%.
# TRPML1 ag: qHTS for Agonists of the Human Mucolipin Transient Receptor Potential 1 (TRPML1) | Mucolipin-1 (Homo sapiens), Q9GZU1 | TRPML1-expressing cells, Ca2+ dye fluorescence, FDSS | activation, % (no concentration beside the values) | 410,000 tested, 0.12% active | AID 624414, 2012; in the data active means activation above about 50%; inconclusive means mostly about 30% to 49%
#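 Tetracycline-induced TRPML1-DL cells are seeded and incubated overnight before loading with a no-wash Ca2+ dye and quencher. Agonist activity is taken from the 110 s fluorescence read following compound pin-transfer on an FDSS, before EC80 54-4 challenge.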
# Vif-A3F inh: qHTS for Inhibitors of Vif-A3F Interactions: qHTS. 390,000 tested, 0.2% active. Potency, µM (top dose mostly 46.1 µM). HeLa A3F-eYFP + Vif (tagged APOBEC3F with the HIV-1 protein that degrades it), YFP fluorescence increase; further: nearly all actives have a fitted effect of over 65% in size
#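 HeLa cells stably expressing A3F-eYFP plus Vif, plated and incubated overnight at 37 deg C, then exposed to compounds overnight at 37 deg C. Blocked degradation read as raised yellow fluorescence (Ex 488/Em 500-530).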
# TRPML1 blocker: qHTS for Inhibitors of the Human Mucolipin Transient Receptor Potential 1 (TRPML1); 390,000 tested, 0.02% active; Mucolipin-1 (Homo sapiens), Q9GZU1; TRPML1-inducible cells, Ca2+ dye fluorescence, FDSS; stronger effect = lower value; inhibition of EC80 agonist-evoked calcium signal; activity change, negative = inhibition, % (concentration not given with the values); in the data active means activity change below about -50%; inconclusive means between about -30% and that limit;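 further: stimulus is agonist 54-4 at its EC80 concentration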
#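 Tet-induced TRPML1-DL cells loaded with Ca8 no-wash calcium dye were read kinetically on FDSS. Compound addition was followed by EC80 agonist 54-4 (4 uM final); inhibition was read over 110 s.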
# GRP78 ERSR act: qHTS for Inducers of the Endoplasmic Reticulum Stress Response (ERSR) in Human Glioma: qHTS; U87-MG GRP78 promoter luciferase reporter, 16 h; Potency, µM, usual class: activators; 420,000 tested, 0.02% active; AID 602332, 2012; further: series mostly up to about 76 µM; nearly all actives have a fitted effect of over 35% in size
#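 Stably transfected U87-MG human glioma cells carrying a GRP78-based luminescent sensor were seeded at 1000 cells/well, pin-dosed with compounds and incubated 16 h. Luciferase reagent was then added, and end-point luminescence was read after 10 min at room temperature.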
# Vif-APOBEC3G blk: qHTS for Inhibitors of Vif-A3G Interactions: qHTS | HeLa A3G-eYFP + Vif (tagged APOBEC3G with the HIV-1 protein that degrades it), YFP fluorescence, overnight | Potency, µM (top dose mostly 46.1 µM), hits mostly inhibitors | 410,000 tested, 0.076% active | AID 602310, 2012; further: nearly all actives have a fitted effect of over 60% in size
# Target sequence (Q9HC16 whole entry, looked up): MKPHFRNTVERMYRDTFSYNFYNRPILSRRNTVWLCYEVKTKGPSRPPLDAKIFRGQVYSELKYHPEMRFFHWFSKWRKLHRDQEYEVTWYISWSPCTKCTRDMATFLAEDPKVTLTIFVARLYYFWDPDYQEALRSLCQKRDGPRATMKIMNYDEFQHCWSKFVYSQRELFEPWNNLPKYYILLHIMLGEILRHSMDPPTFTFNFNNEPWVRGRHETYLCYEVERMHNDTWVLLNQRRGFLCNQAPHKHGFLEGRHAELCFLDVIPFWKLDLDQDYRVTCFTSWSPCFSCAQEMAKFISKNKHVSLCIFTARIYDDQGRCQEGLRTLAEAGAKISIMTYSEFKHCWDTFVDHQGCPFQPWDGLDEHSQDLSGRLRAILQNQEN
#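 HeLa cells stably expressing Vif and C-terminally eYFP-tagged A3G, seeded overnight at 37 deg C, then exposed to compound by pintool overnight at 37 deg C. Rise in yellow fluorescence (Ex 488/Em 500-530, Acumen) marks blocked Vif-driven A3G degradation.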
# ALOX12 inh: Primary qHTS assay for inhibitors of human arachidonate 12S-lipoxygenase (ALOX12): Round 2; Polyunsaturated fatty acid lipoxygenase ALOX12 (Homo sapiens), P18054; purified 12hLO, xylenol orange hydroperoxide absorbance; Potency, µM (highest dose often 108 µM), most hits filed as inhibitors; 580,000 tested, 1.1% active; AID 1671190, 2021
#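 Hydroperoxide product was detected by ferrous iron/xylenol orange as the 573 to 405 nm absorbance ratio. Arachidonic acid at 40 uM (final) was turned over for 30 min at room temperature by 150 nM human 12hLO, pH 7.0 Hepes buffer, after 15 min compound preincubation.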
# A number is an active result; - = inactive; ? = inconclusive; . = no result given. Unless noted, the call rests on the fitted dose curve; in most records, active means well fitted curve in the direction sought with a large enough effect; inconclusive means small, poorly fitted or top-dose-only effect, or another doubt; inactive means no such curve, though single readings can be large; an effect the other way counts as inactive or inconclusive.
SMILES,TRPML1 ag,Vif-A3F inh,TRPML1 blocker,GRP78 ERSR act,Vif-APOBEC3G blk,ALOX12 inh
Cc1oc2cc(OCC(=O)Nc3nccs3)ccc2c(=O)c1-c1ccc(Cl)cc1,.,.,.,.,.,-
O=C(Nc1ccccc1)c1c2c(nc3ccccc13)CCC2,.,.,.,.,.,35.5µM
CC1CCCCC1NC(=S)Nc1ccc(SC(F)F)cc1 (stereo not drawn),-,-,-,-,-,31.6µM
O=C1ON=C(c2ccc(Cl)cc2)/C1=C/c1ccc(O)cc1,-,?,-,-,-,31.6µM
O=C(NCCc1ccccc1)NCC(=O)N1CCc2ccccc21,.,.,.,.,.,-
N#C/C(=C\Nc1ccc2cn[nH]c2c1)c1nc(-c2ccc(Cl)cc2)cs1,-,22.4µM,-,-,-,-
CCOC(=O)N1CCC(Nc2nc3ccccc3n3nnnc23)CC1,-,10µM,-,-,-,-
CC(=O)Oc1c(Br)cc(N(C(C)=O)S(=O)(=O)c2ccccc2)c2ccccc12,-,-,-,-,-,12.6µM
Fc1ccccc1Nc1nc2ccccc2n2nnnc12,-,25µM,-,-,-,-
COC(=O)[C@@]1(Sc2ccc(C)cc2)CC(=O)N[C@@H]1c1ccco1,-,.,.,.,.,39.8µM
CC(=C/c1ccccc1)/C=N/n1c(-c2ccncc2)n[nH]c1=S,-,-,-,-,-,12.6µM
COc1ccc(-c2c(C)oc3cc(OC(C)=O)ccc3c2=O)cc1,.,.,.,.,.,-
CC1=C(O)C(=O)C(C2=C(O)C(=O)C(C)=C(O)C2=O)=C(O)C1=O,.,-,.,-,-,?
CCOCCCNC(=O)CC1CCCC1,.,.,.,.,.,-
COc1cccc(-c2c(NC(=O)c3cccc([N+](=O)[O-])c3)oc3ccccc3c2=O)c1,.,.,.,.,.,-
Cc1nn(-c2ccc(C(F)(F)F)cc2)c(C)c1[C@@H]1C=C[C@@H](NC(=O)COCC(=O)O)C1,.,.,.,.,.,-
COc1cccc(NC(=O)c2cc(=O)c3cc(C)ccc3o2)c1,.,.,.,.,.,-
COc1ccc(-c2cc(C)no2)cc1S(=O)(=O)N1CCOc2ccccc21,-,?,-,-,-,?
Cc1ccccc1-c1nc(-c2ccccn2)no1,-,-,-,-,-,-
O=C1ON=C(c2ccccc2)/C1=C\c1ccco1,-,-,-,-,-,6.31µM
Cc1cccc(C)c1NC(=O)C(c1ccc(C#N)cc1)n1c(=O)c(-c2ccco2)nc2ccccc21 (stereo not drawn),.,.,.,.,.,11.2µM
FC(F)Sc1ccc(NC(=S)NCC2CCCCC2)cc1,-,-,-,-,-,15.8µM
COC(=O)c1ccc2nc(-c3ccco3)c(Cc3ccccc3)n2c1,-,.,-,-,-,40µM
CONC(=O)c1cccc(NC(=O)c2cccs2)c1,.,.,.,.,.,-
O=C(O)CC(C(=O)O)N1C(=O)/C(=C/c2ccc(-c3nc4ccccc4s3)o2)SC1=S (stereo not drawn),-,-,-,-,-,15.8µM
SMILES,TRPML1 ag,Vif-A3F inh,TRPML1 blocker,GRP78 ERSR act,Vif-APOBEC3G blk,ALOX12 inh
CN(C)Cc1c(O)ccc2cc(-c3nc4ccccc4n3C)c(=O)oc12,-,-,-,-,-,-
O=C(Nc1nnc(C2=COCCO2)o1)c1ccc(Cl)cc1,-,-,-,-,-,39.8µM
N#Cc1c(-c2ccncc2)c2c([nH]c1=S)CCCC2,-,-,-,-,-,20µM
CCOC(=O)C1=C(NC(=S)NC(=O)c2ccccc2)c2ccccc2CC1(C)CC (stereo not drawn),-,-,-,-,-,15.8µM
Cc1cc(N2CCCCC2)nc(NCc2ccccc2)n1,?,-,-,-,-,?
CN(C)c1cccc(C(=O)N2CCNc3cnc(Nc4cccc(C(F)(F)F)c4)nc3C2)c1,.,.,.,.,.,-
Cc1ccc(C2=NOC(=O)/C2=C\c2ccccc2)cc1,-,-,-,-,-,?
